Screens deposited in PubChem by Buhrlage Lab, Dana-Farber Cancer Institute and Novartis Institutes for BioMedical Research (Cambridge, Mass).
Only some compounds are listed: those with a hit (about 4.9% of all), similar ones and a draw of the others.
OTUD3 inh: human OTUD3 deubiquitinase inhibition. purified OTUD3, Ub-rhodamine fluorescence, 2 h. Q5T2D3. 47,000 tested, 0.7% active. inhibition, % at 25 µM. AID 1645858
USP10 inh: human USP10 deubiquitinase inhibition; purified USP10, Ub-rhodamine fluorescence, 60 min; AID 1645856; 47,000 tested, 1.1% active; inhibition, % at 20 µM; Q14694
USP7 inh: blocks human USP7 ubiquitin-rhodamine cleavage. Q93009. AID 1645854. 47,000 tested, 0.3% active. purified USP7, Ub-rhodamine cleavage fluorescence. inhibition, % at 20 µM
UCHL1 inh: blocks human UCHL1 ubiquitin-rhodamine cleavage; P09936; purified UCHL1, Ub-rhodamine cleavage fluorescence; inhibition, % at 20 µM; 47,000 tested, 0.2% active
USP8 block: blocks human USP8 ubiquitin-rhodamine cleavage; purified USP8, Ub-rhodamine cleavage fluorescence, 30 min; inhibition, % at 20 µM; 47,000 tested, 4.2% active
Of the large screens only hits and unclear results are named; the others gave an inactive call. Cut-off read from the data, not from the text of the source: active = inhibition above about 30%; inactive = the rest.

CCOc1ccc(NC(=O)Cn2c(=O)n(CCCCC(=O)NCCc3ccccc3)c(=O)c3ccccc32)cc1	none
O=C(Cc1ccccc1)N1CCN(c2ccnc3cc(Cl)ccc23)CC1	none
COc1ccc(-n2cc(C(=O)NC(C)c3ccc4c(c3)OCCO4)c3ccccc3c2=O)cc1 (stereo unspecified)	none
COc1cc2c(cc1OC)CN(C(=O)C(NC(=O)c1ccccc1)C(C)C)CC2 (stereo unspecified)	USP8 block 53
CC(C)NC(=O)c1cccc(-c2noc(-c3ccoc3)n2)c1	none
CCc1ccc(NC(=O)CSc2[nH]c(=O)c(C(=O)O)cc2C#N)cc1	USP8 block 54
COc1ccc(N2CCCS2(=O)=O)cc1NC(=O)Cc1ccc(F)cc1	none
Cc1cc(N2C(=O)c3oc4ccc(F)cc4c(=O)c3C2c2cccc(OCc3ccccc3Cl)c2)no1 (stereo unspecified)	USP8 block 31.4
COc1cccc(CNC(=O)c2nc3c(s2)CCNCC3)c1	USP8 block 54
CN1[C@@H](CCC(=O)NCc2ccc(F)cc2)CNC(=O)[C@@H]2[C@H]1CCN2C1CCOCC1	none
O=C(CCc1ccccc1)N1CCCC(c2[nH]nc3nccnc23)C1 (stereo unspecified)	none
O=C(CNC(=O)c1cc2c(=O)n3ccccc3nc2s1)c1ccccc1	USP8 block 43.7
N#Cc1cccc(NC(=O)c2[nH]nc3c2COc2ccccc2-3)c1	USP10 inh 41.1, USP8 block 72.4
CCOC(=O)c1cc2c(=O)n3ccccc3nc2n(Cc2ccco2)c1=NC(=O)COc1ccc2ccccc2c1	UCHL1 inh 43
O=C1c2ccccc2-c2nnc(-c3ccncc3)cc21	USP8 block 95
CCc1ccc(NC(=O)Cn2c(=O)n(C)c(=O)c3nscc32)cc1	none
O=C(Cc1n[nH]c(Cc2ccc(F)cc2)n1)NC1CCCCCC1	USP8 block 42
CC(C)=CCC/C(C)=C/CC/C(C)=C/Cc1c(C)cc(O)cc1O	none
O=C(Cn1cncc(-c2nc(-c3ccccc3)cs2)c1=O)Nc1ccc(F)cc1F	USP8 block 41.4
CC(C)NC(=O)c1[nH]nc2c1COc1ccccc1-2	none
Cc1sc(-c2ccc(Cl)nc2)nc1OC(=O)c1ccc(F)cc1F	none
COc1ccc(OC)c(-c2csc(N(CCCN3CCOCC3)C(=O)c3cccc(C)c3)n2)c1	none
O=C(Cn1c(=O)[nH]c2ccccc2c1=O)NC1CC1	none
COC(=O)c1ccc(Cn2nnc3c(=O)[nH]c(C4CCCN(S(=O)(=O)c5ccc(C)cc5)C4)nc32)cc1 (stereo unspecified)	USP10 inh 41
COc1ccc(C2=Nc3ccccc3SC(c3ccccc3)C2)cc1 (stereo unspecified)	USP8 block 41.3
NCc1ccc(C(=O)N2CCC3(CC2)C(=O)Nc2ccccc23)cc1	USP8 block 85
N#Cc1cccc(NC(=O)COC(=O)c2n[nH]c3ccccc23)c1	USP10 inh 31
O=C(NC(=O)c1c(F)cccc1Cl)Nc1ccccc1N1CCCCC1	none
Cc1ccc(CNc2nc(-c3cccnc3)nn2S(C)(=O)=O)cc1	none
C=CCNC(=O)c1cc2c(=O)n3ccccc3nc2n1CCCOC	none
COc1ccc(NC(=O)c2[nH]nc3c2COc2ccccc2-3)c(OC)c1	USP8 block 58.5
c1cncc(-c2cnc3sc(NCc4ccc5c(c4)OCO5)nn23)c1	OTUD3 inh 60, USP10 inh 30, USP8 block 37
Cc1ccc(CNC(=O)CCCn2c(=O)c3sccc3n(CC(=O)Nc3cc(Cl)ccc3C)c2=O)cc1	OTUD3 inh 40
Cc1cc(C(=O)N2C[C@H](OCc3ccncc3)[C@H]3OCCC[C@H]32)no1	none
O=c1[nH]c(C2CCN(S(=O)(=O)c3ccccc3)CC2)nc2c1nnn2Cc1c(Cl)cccc1Cl	USP10 inh 32
O=C(Nc1cccc2ccccc12)N1CCC(c2nc3c(nnn3Cc3ccc(F)cc3)c(=O)[nH]2)CC1	USP8 block 97
COc1ccc(OC)c(CCNC(=O)CCC2=NS(=O)(=O)c3ccc(C(F)(F)F)cc3N2)c1	USP8 block 58.3
Cc1ccnc(NC(=O)c2ccn(COc3ccc(F)cc3)n2)c1	none
Cc1nnn(C23CC4CC(CC(C(=O)Nc5ccc6c(c5)OCO6)(C4)C2)C3)n1	USP8 block 58
CN(C)CCCNC(=O)c1cc2occc2n1Cc1ccccc1F	none
CC1CC(=O)c2c(cc3c(-c4c(O)cc(O)c5c(O)c6c(cc45)OC(C)CC6=O)c(O)cc(O)c3c2O)O1 (stereo unspecified)	OTUD3 inh 78.5, USP10 inh 82.5, USP7 inh 74.2, UCHL1 inh 83.4, USP8 block 78.5
COc1ccccc1NS(=O)(=O)c1cccc(NC(=O)CCOc2ccccc2)c1	none
CCc1ccc(NC(=O)Cc2nnc(-c3ccc4ncccc4c3)o2)cc1	USP8 block 51
COc1ccc(Nc2nc(C(=O)NCc3ccc4c(c3)OCO4)cc3occc23)cc1	USP10 inh 33, USP8 block 67
O=C(Nc1ccc2[nH]c(=O)[nH]c2c1)c1cc2c(=O)n3ccccc3nc2s1	none
Cc1cccc(NS(=O)(=O)c2ccc(C)c(C(=O)N3CCCc4ccccc43)c2)c1	none
O=C(Nc1cccnc1)C1c2ccccc2C(=O)N(C2CCCC2)C12CCCCC2 (stereo unspecified)	USP8 block 36
COc1cc(NC(=O)C2Cc3ccccc3CN2C(=O)c2ccco2)cc(OC)c1OC (stereo unspecified)	none
c1nc2onc(C3CCCC3)c2cc1-c1nnc(C2CC2)o1	none
FC(F)(F)c1cc(C(F)(F)F)c2sc(Nc3ccccc3)nc2n1	USP8 block 92.3
O=C(COC(=O)C1(c2ccc(Cl)cc2)CCCC1)Nc1ccc2c(c1)OCO2	USP8 block 36.2
O=C(COC(=O)C1(c2ccc(Cl)cc2)CCCC1)c1ccc2c(c1)OCCO2	none
NC(=O)c1nc(Nc2ccccc2)sc1N	none
COc1ccc(C(=O)NCC(c2ccc3c(c2)CCCN3C)N2CCCC2)cc1 (stereo unspecified)	none
Cc1ccc(OCC(=O)NCC(c2ccco2)N2CCCC2)cc1C (stereo unspecified)	none
Cc1cccc(NC(=O)Cc2nnc(-c3ccc4ncccc4c3)o2)c1	none
O=C(CSc1nnc2n(-c3ccccc3)c(=O)c3ccccc3n12)c1ccc(F)cc1	USP8 block 36
O=c1c2ccccc2c2ccccc2c(=O)n1-c1ccc2c(c1)OCO2	none
CN(C)C(=O)c1ccc2nnc(C3CN(c4ncccn4)CCN3C)n2c1 (stereo unspecified)	none
Nc1ccccc1SC(CC(=O)c1ccc(Cl)cc1)c1ccsc1 (stereo unspecified)	USP8 block 73
Cc1cc2c(=O)oc(-c3ccccc3Br)nc2s1	USP8 block 43.5
COc1ccc(C)cc1N(CC(=O)N1CCOCC1)S(=O)(=O)c1ccc(C)cc1	none
